Laboratory results: PubChem BioAssay (Tox21)
“And” between values parts separate entries of the source, which are not always exact repeats. Equal values may be shown once. Inconclusive results are not listed. A number with no mark means an inactive call. The source made the active and inactive calls. The call rests on the fitted dose curve; in most records, active means well fitted activation curve with a large enough effect in the repeat runs; inconclusive means weak or mixed curves; inactive means flat fitted curve, though single readings scatter.

Assay: A CellTox Green Cytotoxicity Assay to monitor cytotoxicity in HEK293 cells - 16 hour (AID 1224888); further: nearly all actives have a fitted effect of over 35% in size
Conditions: CellTox Green fluorescence; series mostly up to 76.8 µM; activity change: at the top concentration
Source text: National Center for Advancing Translational Sciences [NCATS]
NIH Chemical Genomics Center [NCGC]
U.S. Environmental Protection Agency [EPA]
National Institutes of Environmental Health Sciences [NIEHS]
National Toxicology Program [NTP]
Cell-based models are critical for drug discovery. Determining the natural cytotoxic effects resulting from test compounds is an essential research activity. A CellTox Green Cytotoxicity Assay to monitor cytotoxicity in real time of continues cell culture during 40 hours of the compound treatment was used to screen Tox21 10K library compounds in Hek293 cells. CellTox Green Cytotoxicity Assay is a nonlytic, homogeneous, biofluorescent method to measure cytotoxicity in cell culture after experimental manipulation. The assay system uses a proprietary asymmetric cyanine dye that is excluded from viable cells but preferentially stains the dead cell's DNA. […] Viable cells produce no appreciable increases in fluorescence. Therefore, the fluorescence signal produced by the binding interaction with dead cell DNA is proportional to cytotoxicity.
The mixture of Hek293 cell suspension and reagents were dispensed at 600cells/6 ul/well in 1536-well tissue culture treated black solid bottom plates using a Multidrop dispenser. After the assay plates were incubated at a 37 C/5% CO2 incubator for 5 hours, 23 nL of compounds dissolved in DMSO, positive and negative controls was transferred to the assay plate by a pintool work station. The plates were incubated at 37 C for 40 hours. The fluorescence intensity were measured at 0h, 8h, 16h, 24h, 32h and 40h time points using ViewLux plate reader during compound treatment.
On the % scale 0 is the no-effect control and ±100 the full control effect; potency means the concentration at half of the fitted maximal effect.

Row | Compound | activity change | Potency
1 | C#CCO | -1.61% | 
2 | O=S1(=O)OCC2C(CO1)C1(Cl)C(Cl)=C(Cl)C2(Cl)C1(Cl)Cl (stereo not given) | 19.2% | 
3 | C=CC(=O)[O][Sn]([CH2]CCC)([CH2]CCC)[CH2]CCC |  | 24.5 µM (active)
4 | COC(=O)c1cc(Oc2ccc(Cl)cc2Cl)ccc1[N+](=O)[O-] | -0.746% | 
5 | CN1C2CCC(C)(C)C1CC(OC(=O)C(O)(c1cccs1)c1cccs1)C2 (stereo not given) | 9.45% [at 35.3 µM, stronger effect = higher value] | 
6 | CC(=O)[O][Sn]([c]1ccccc1)([c]1ccccc1)[c]1ccccc1 |  | 0.347 µM (active)
7 | Cc1nn(-c2cc(NS(C)(=O)=O)c(Cl)cc2Cl)c(=O)n1C(F)F | -1.7% | 
8 | CCCCC(CC)COC(=O)c1ccccc1C(=O)OCC(CC)CCCC (stereo not given) | -2.28% | 
9 | CCCCC/C=C\C/C=C\C/C=C\C/C=C\CCCC(=O)NCC(=O)O | 5.44% [at 35.3 µM, stronger effect = higher value] | 
10 | CCC[CH2][Sn]([CH2]CCC)([CH2]CCC)[CH2]CCC |  | 24.5 µM (active)
11 | CCOP(=S)(OCC)Oc1cc(C)nc(N(CC)CC)n1 | 21.7% | 
12 | CCCC[N+]1(C)CCCC1 (tested in a mixture with another compound) | -9.38% | 
13 | CC(C)Br | -6.43% | 
14 | COc1ccc2[nH]cc(CCN(C(C)C)C(C)C)c2c1 | -1.29% | 
15 | [O]=[Cr][O][Cr]=[O] | 6.04% | 
16 | CCCCc1ccccc1 | -0.0924% | 
17 | S=C=NCCc1ccccc1 | 15.9% | 
18 | NC1CCC(CC2CCC(N)CC2)CC1 (stereo not given) | -1.95% | 
19 | CC1CCCC1 | -0.696% | 
20 | CC(C)[C@@H](Nc1ccc(C(F)(F)F)cc1Cl)C(=O)OC(C#N)c1cccc(Oc2ccccc2)c1 (stereo not given in full) | -7.19% | 

Row | Compound | activity change | Potency
21 | [Cl-].[Cl-].[Sn+2] | 0.923% | 
22 | c1ccc(N=NNc2ccccc2)cc1 | 16.9% | 
23 | CNC(=O)Oc1cc(C)cc(C(C)C)c1 | -1.59% | 
24 | COP(=O)(OC)O/C(=C\Cl)c1cc(Cl)c(Cl)cc1Cl | 3.17% | 
25 | N#CC(C#N)=NNc1cccc(Cl)c1 | -7.83% | 
26 | O=[N+]([O-])c1cccc2cccc([N+](=O)[O-])c12 | -8.09% | 
27 | [F][Sn]([c]1ccccc1)([c]1ccccc1)[c]1ccccc1 |  | 6.16 µM (active)
28 | Oc1cccc(Cl)c1Cl | 11% | 
29 | CN(C)CCc1c[nH]c2ccccc12 | -16.8% | 
30 | Cc1ccn2nc(S(=O)(=O)Nc3c(F)cccc3F)nc2n1 | 0.175% | 
31 | C[N+]1(C)[C@@H]2CC[C@H]1CC(OC(=O)C(CO)c1ccccc1)C2 (stereo not given in full) | -7.45% [at 35.3 µM, stronger effect = higher value] | 
32 | CCN(CC)CCN1C(=O)CN=C(c2ccccc2F)c2cc(Cl)ccc21 | 3.83% [at 35.3 µM, stronger effect = higher value] | 
33 | O=C1C2(Cl)C3(Cl)C4(Cl)C(Cl)(Cl)C5(Cl)C3(Cl)C1(Cl)C5(Cl)C24Cl (stereo not given) |  | 42.9 µM (active) and 52.6 µM (active)
34 | CCNc1nc(NC(C)C(C)C)nc(SC)n1 (stereo not given) | -9.51% | 
35 | CCN(CC)C(=S)S |  | inactive
36 | C=CC(=C)C | 18.3% | 
37 | CC(C)(C)c1ccc(OP(=O)(Oc2ccccc2)Oc2ccccc2)cc1 | -14.2% | 
38 | CC(Cl)CCl (stereo not given) | -0.75% | 
39 | COP(=S)(OC)Oc1ccc([N+](=O)[O-])c(C)c1 | 3.11% | 
40 | CC1(C)C(C=C(Cl)Cl)C1C(=O)OC(C#N)c1ccc(F)c(Oc2ccccc2)c1 (stereo not given) | -14% | 
